RE007 growth inh: qHTS Assay for Inhibitors of the HIV-1 protein Vpr; S. pombe RE007 Vpr strain, BacTiter-Glo ATP luminescence, 24 h; Potency, µM (titrated, usually from 92.2 µM), for the others: at the highest dose activity change, negative = less growth, actives largely listed as inhibitors; 0.21% of 360,000 active; AID 651644, 2012; active = well fitted falling curve with a large enough effect; inconclusive = small, poorly fitted or top-dose-only effect; inactive = no such curve, though single readings can be large or run the other way; also: nearly all actives have a fitted effect of over 50% in size
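Fission yeast RE007 carrying one integrated HIV-1 vpr copy, seeded at OD 0.01 in PMG+AL medium with 23 nL pinned compound. Grown 24 h at 30 degrees; viability read by BacTiter-Glo luminescence after 5 min.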
Marburg entry inh: qHTS for inhibitors of binding or entry into cells for Marburg Virus; Marburg virus pseudotyped entry inhibition, cell reporter; Potency, µM (titrated, usually from 37.8 µM), inactives show top-dose activity change, negative = inhibition, hits mostly inhibitors; 1.8% of 300,000 active; AID 540276, 2011; calls by dose curve; tested in HEK293 cells
HCV inhibitor: qHTS Assay for Inhibitors of Hepatitis C Virus (HCV). AID 651820, 2012. 3.4% of 340,000 active. Potency, µM (highest dose often 41.8 µM), for the others: at the highest dose activity change, negative = inhibition, most hits filed as inhibitors. Huh7.5.1 HCVcc-Cre infection, luciferase reporter, 44 h
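Luciferase read-out (15 sec integration) after a 15 min room-temperature substrate step quantifies HCVcc-Cre infection. Cells, 1,000 per well, had compound added 4 h post-plating, then virus at ~0.5 moi, and were cultured 44 h.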
Sm TGR inh: qHTS Assay for the Inhibitors of Schistosoma Mansoni Peroxiredoxins; AID 485364, 2010; Potency, µM (titrated, usually from 114 µM), without a hit: at the highest dose activity change, negative = inhibition, most hits filed as inhibitors; Schistosoma mansoni thioredoxin glutathione reductase (TGR), Q962Y6; 3% of 360,000 active; purified TGR, DTNB reduction, TNB absorbance 405 nm; also: nearly all actives have a fitted effect of over 60% in size
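First, TGR (20 nM dispensed) and NADPH were mixed with compound. Second, a 15 min room-temperature incubation followed. Third, further NADPH and then DTNB were added to start the reaction. Finally, TNB absorbance was monitored kinetically.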
LASV entry inh: qHTS for Inhibitors of binding or entry into cells for Lassa Virus | Potency, µM (highest dose often 37.9 µM), for inactives: at the highest dose activity change, negative = inhibition, hits mostly inhibitors | AID 540256, 2011 | Lassa virus pseudotype entry inhibition, cell reporter | 1.2% of 300,000 active; calls by dose curve; tested in HEK293 cells; also: nearly all actives have a fitted effect of over 50% in size
FMDV antiviral: High Throughput Screening for Foot and Mouth Disease Virus Antivirals. Potency, µM (doses to about 57.9 µM), without a hit: at the top dose activity change, negative = inhibition, most hits filed as inhibitors. FMDV antiviral cell-based qHTS. 1.2% of 410,000 active; calls by dose curve; tested in HEK293T cells; also: read-out not given here; nearly all actives have a fitted effect of over 45% in size
Numbers without * were called inactive; ? = inconclusive; / = no result shown; [ ] = remark or other dose. This is a sample that favours compounds with a hit; in the whole collection about 7.2% have one here. Unless noted, calls follow the shape of the dose curve; as a rule, active = well fitted curve in the direction sought with a large enough effect; inconclusive = small, poorly fitted or top-dose-only effect, or another doubt; inactive = no such curve, though single readings can be large; an effect the other way counts as inactive or inconclusive. % is scaled to controls: 0 for no effect and ±100 for the full control effect; potency is read from the fitted curve at half-maximal effect.

SMILES	RE007 growth inh	Marburg entry inh	HCV inhibitor	Sm TGR inh	LASV entry inh	FMDV antiviral
CCN1CCN(C(=S)Nc2ccc3nc(N4CCN(CC)CC4)cc(C)c3c2)CC1	-17%	?	13µM*	-6%	?	-10%
C=C/C(C)=C/CC1C(=C)CCC2C(C)(C(=O)O)CCCC12C (stereo unspecified)	-6%	/	14%	32µM*	/	-12%
CCn1cc(S(=O)(=O)c2cccc(C)c2)c(=O)c2cc(F)c(N3CCCCC3C)cc21 (stereo unspecified)	/	/	/	1%	15%[46.1 µM]	6%
COc1ccc(CCN2C(=O)c3[nH]nc(-c4ccccc4O)c3C2c2cccc(O)c2)cc1OC (stereo unspecified)	13%	7%	?	9%	?	-25%
COC(=O)N[C@H](C[N+](=O)[O-])C(C)(C)C	/	5%[14.2 µM]	/	/	/	/
CN(C)/C=N/C(=S)Nc1ccc(Cl)cc1	-15%	?	3%	/	3%	49%
COc1ccccc1/C=N/OCc1cc(C(C)=O)ccc1OC	5%	?	?	11µM*	9%	5%
Oc1ccc(C2=NN(c3ccccc3)C(c3ccc(F)cc3)C2)cc1 (stereo unspecified)	40µM*	?	10µM*	10%	11µM*	?
C=C1CC[C@@H]2[C@](C)(CO)[C@H](O)CC[C@@]2(C)[C@@H]1C/C=C1/C(=O)OC[C@H]1O	/	/	/	/	/	-26%
CCOC(=O)C(C(=O)OCC)c1cc(Br)c2noc3c2c1C(=O)c1ccccc1-3	?	?	?	0.63µM*	11µM*	25µM*
COC(=O)[C@H](NCc1ccc(OC)c(B(O)O)c1)C(C)C	-7%	/	17%	/	/	-3%
COc1ccccc1CNc1ncnc2sccc12	2%	6.3µM*	?	5%	?	-28%
Fc1ccc(C[n+]2csc3ccccc32)cc1	18%	4%	-9%	0%	-3%	-9%
CCCCC(=O)Nc1nc(-c2ccc(S(=O)(=O)N3CCOCC3)cc2)cs1	9%	-25%	?	2%	?	?
Cc1cccc(C(=O)NC2CC3CCCC(C2)N3S(=O)(=O)c2ccccc2)c1 (stereo unspecified)	1%	?	?	-2%	13µM*	/
Cc1ccc(C(=O)N/C(=C/c2ccco2)C(=O)Nc2cccc(C(=O)O)c2)cc1	-11%	/	14%	45µM*	/	16%
CC(=O)c1c(C)[nH]c(C(=O)OCC(=O)Nc2ccc(C)cc2[N+](=O)[O-])c1C	1%	?	2.8µM*	1%	3%	5µM*
N#C/C(=C\c1ccc(N2CCOCC2)o1)C(=O)NC1CCCCC1	0%	?	-27%	35µM*	-20%[46.1 µM]	10%
CNc1snc(C)c1C(=O)OCC(=O)Nc1ccc(C)cc1F	13%	?	?	7%	-7%[46.1 µM]	?
O=c1cc(CO)oc(C(Nc2ccccn2)c2ccccc2Cl)c1O (stereo unspecified)	1%	-16%[46.1 µM]	2%	?	-15%[46.1 µM]	-16%
CCN(CC)CCCNC(=O)c1ccccc1C	8%	-23%	/	2%	-32%[14.3 µM]	-12%
Cc1ccc2nc(N(CCCN(C)C)C(=O)c3ccc4c(c3)CCCC4)sc2c1	10%	?	11µM*	4%	?	?
CCc1ccc(-c2nc(CS(=O)CC(=O)NCc3ccc4c(c3)OCO4)c(C)o2)cc1 (stereo unspecified)	3%	/	-24%	10µM*	/	-10%
N#CCC(=O)Nc1ccc(C(=O)NCCC(c2ccccc2)c2ccccc2)cc1	16%	-6%[46.1 µM]	10%	-4%	/	-27%
CCOC(=O)N1CCN(C(=O)CS(=O)(=O)Cc2nc(-c3ccccc3F)oc2C)CC1	-13%	1%[46.1 µM]	2%	-30%	?	-21%
SMILES	RE007 growth inh	Marburg entry inh	HCV inhibitor	Sm TGR inh	LASV entry inh	FMDV antiviral
COc1ccccc1C1CN(Cc2cnn(C)c2)Cc2ccccc2O1 (stereo unspecified)	/	/	/	/	/	2%
Cc1cc(NC(=O)c2ccccc2F)n(-c2nc3ccccc3[nH]2)n1	18%	-19%	?	5%	0%	5%
CCOC(=O)c1c(NC(=O)CC)sc2c1CCN(Cc1ccccc1)C2	-12%	/	11µM*	2%	/	-28%
O=C(Oc1ccc2ccccc2c1Br)N1CCCCCC1	-23%	1.2µM*	-3%	-17%	3.3µM*	0%
CCC(NC(=O)Nc1nnc(C(F)(F)F)s1)(C(F)(F)F)C(F)(F)F	-13%	2.5µM*	4.5µM*	-19%	7.1µM*	?
c1ccc2c(-c3ccncc3)c[nH]c2c1	-26%	-30%	7.9µM*	-27%	-5%	-10%
Cc1nc(N2CCOCC2)c2c(C(=O)N3CCN(c4cccc(C)c4C)CC3)c(C)oc2n1	/	/	/	25%	-8%[46.1 µM]	-21%
CS(=O)(=O)N1CCC2(CC1)CN(Cc1ccc(C#N)cc1)C2	/	/	/	/	/	-6%
Cc1cccc2cc(C#N)c(SCC(=O)N3CC(=O)Nc4ccccc43)nc12	-2%	?	?	1%	?	?
Cc1ccc2oc(C(=O)Nc3nnc(C)s3)c(C)c2c1	-25%	1%	27%	-1%	?	21%
Cc1cc(NC(=O)c2c(F)cccc2Cl)n(-c2nc3ccccc3[nH]2)n1	16%	?	14µM*	-5%	?	0%
O=C(NNc1c2ccccc2nc2ccccc12)c1ccccc1O	4%	?	8.9µM*	-6%	?	-17%
CN(C)CCCn1c(=O)n(CCc2ccccc2)c(=O)c2c3c(sc21)CCCCC3	-6%	/	7%	12%	/	?
Cc1cc(C(=O)Nc2ccccc2-c2nc(CNC(=O)c3sc(C)nc3C)c(C)o2)c(C)o1	/	/	/	/	/	1%
COC1C(O)CC(=O)OC(C)C/C=C/C=C/[C@@H](OC2CCC(N(C)C)C(C)O2)C(C)C[C@@H](CC=O)[C@@H]1O[C@H]1OC(C)[C@H](O[C@@H]2C[C@@](C)(O)C(O)C(C)O2)C(N(C)C)C1O (stereo partly specified)	/	/	/	/	/	13%
COc1cccc(OC)c1-c1nn2c(-c3cc(-c4ccccc4)n[nH]3)nnc2s1	7%	?	?	13µM*	?	-23%
c1ccc(COc2ccc(OCCCCN3CCCCC3)cc2)cc1	-12%	?	25µM*	-7%	-23%	20%
CCOC(=O)c1c(NC(=O)C(Sc2ccccc2)c2ccccc2)sc(C(N)=O)c1C (stereo unspecified)	1%	-30%	?	-18%	?	?
